In PubChem BioAssay (NCI) one finds growth data, which are given here for 39 molecules.

SMILES strings stand for the structures. Compounds without any hit were thinned out: in the full panel of roughly 83,000, 20% have a hit.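 Values shown are percent growth following 48 h exposure of cells in 96-well plates to a single concentration of compound; below 10 was considered active.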 Calls of active or inactive are those of the source.

The first assay concerns SNB-19 CNS. In words: NCI-60 one-dose screen, 48 h (100 = growth as untreated, 0 = no growth, -100 = all killed). As to conditions: 10 µM unless noted.
As for `CN(C)C(=O)c1ccccc1-n1cnc2ccccc2c1=O`, the growth was 95.2% (inactive).

As to `C=C(C)C(=O)O[C@H]1C[C@@]2(C)OC(=CC2=O)[C@H](C)[C@H](O)[C@H]2OC(=O)C(=C)[C@@H]21`, the growth was 106% (inactive).

For the molecule `O=C(Nc1cc(Cl)cc(Cl)c1)Nc1nc2ccc([N+](=O)[O-])cc2s1`, the growth is 21.3% (inactive).

Regarding `C#C[C@]1(O)CC[C@H]2[C@@H]3CC=C4c5sc(Nc6ccc(OC)nc6)nc5CC[C@]4(C)[C@H]3CC[C@@]21C`, the growth was 50.5% (inactive).

For `CCOc1ccc2nc(NC(=O)Nc3ccccc3C)sc2c1`, the growth is 53.8% (inactive).

As for `CN(c1ccc(Br)cc1)S(=O)(=O)c1ccc(-c2cnc(C3CC3)o2)cc1`, the growth was 37.3% (inactive).

For the molecule `CCNC(=NCCCN(C)C)N/C(N)=N/c1nc2ccccc2s1`, the growth was 90.1% (inactive).

For the molecule `Cc1cc(Cl)cc(NS(=O)(=O)c2ccc(-c3cnc(C4CC4)o3)cc2)c1`, the growth is 36% (inactive).

In the case of `N/C(=N\c1nc2ccc([N+](=O)[O-])cc2s1)C(Cl)(Cl)Cl`, the growth is 61.2% (inactive).

As for `CS(=O)c1nccc(-c2c(-c3ccc(F)c(OCCc4ccc(F)cc4)c3)nc3sccn23)n1` (stereo unspecified), the growth is 70.8% (inactive).

`CN(c1ccc(F)cc1)S(=O)(=O)c1ccc(-c2cnc(C3CC3)o2)cc1`: the growth is 36.9% (inactive).

As for `Cc1cn(-c2cc(NC(=O)c3cncc(C#Cc4cnc5ccc(OCCCS(C)(=O)=O)nn45)c3)cc(C(F)(F)F)c2)cn1`, the growth was 18.8% (inactive).

In a further assay the test system is U251 CNS. The description is as above. As to conditions: 10 µM unless noted.
Regarding `Cc1ccc(NC(=O)N[C@@H](Cc2cc(F)cc(F)c2)C(=O)NC2C(=O)N3CCC[C@H]3C(=O)N3CCCC[C@H]3C(=O)N[C@@H](C)C(=O)N3C[C@H](C)C[C@H]3C(=O)O[C@H]2C)c(F)c1` (stereo partly specified), the growth is 28.3% (inactive).

Consider `COc1ccc(/C=C/C(=O)c2nnn(-c3ccc(C(=O)O)cc3)c2C)cc1OC`, for which the growth was 93.8% (inactive).

As to `O=C(Nc1cc(F)cc2cccnc12)c1cnc(N2CCOCC2)cn1`, the growth was 94.6% (inactive).

In the case of `Oc1ccccc1-c1nnc(SCc2ccc(O)c3ncccc23)o1`, the growth was 23.6% (inactive).

For `COc1cc(/C=C2\SC(=O)NC2=O)ccc1OCC(=O)Nc1ccc(C(=O)/C=C/c2cc3ccccc3nc2Cl)cc1`, the growth was 90.3% (inactive).

`Nc1nc(-c2cccc([N+](=O)[O-])c2)c(N=Nc2ccccc2Cl)s1`: the growth was 43.9% (inactive).

With `Oc1ccc(-c2nnc(SCc3ccc(O)c4ncccc34)o2)cc1`, the growth is 13.2% (inactive).

Take `C[C@H]1[C@H](C)CC[C@]2(COC(=O)c3cccnc3)CC[C@]3(C)C(=CC[C@@H]4[C@@]5(C)CCCNC(C)(C)[C@@H]5CC[C@]43C)[C@H]12`: the growth is 64.4% (inactive).

In the case of `O=c1[nH]c2cc(Cl)ccc2n1C1CCN(c2ccc3nnc(Cl)n3n2)CC1`, the growth is 99.2% (inactive).

Consider `COc1ccc(N2CCN(C(=O)CSc3ccc(-c4nc5cc(C)c(C)cc5[nH]4)cn3)CC2)cc1`, for which the growth was 95.9% (inactive).

Regarding `Cc1cc(F)cc(NS(=O)(=O)c2ccc(-c3cnc(C4CC4)o3)cc2)c1`, the growth was 22.6% (inactive).

On to `Oc1ccc(CSc2nnc(-c3ccncc3)o2)c2cccnc12`, for which the growth was 15.8% (inactive).

On to `O=C(COc1ccc(/C=C2\SC(=O)NC2=O)cc1)Nc1ccc(C(=O)/C=C/c2cc3ccccc3nc2Cl)cc1`, for which the growth was 69% (inactive).

`O=C(Nc1cccc(Cl)c1)Nc1nc2ccc([N+](=O)[O-])cc2s1`: the growth was 5.89% (active).

In the case of `Cn1cc(-c2nn3cc(-c4cccnc4)nc3s2)c2cc(F)ccc21`, the growth is 96.8% (inactive).

Take `COc1ccc(CCN2C(=O)/C(=C/c3nc(CO)cs3)SC2=S)cc1`: the growth is 91.9% (inactive).

Regarding `C/C(=N\NC(=S)Nc1ccc(Br)cc1)c1cc2ccccc2oc1=O`, the growth is 17.8% (inactive).

`O=C1[C@H]2Cc3c([nH]c4ccccc34)[C@@H](c3ccc(Cl)cc3)N2C(=O)CN1C1CCN(Cc2c(Cl)cccc2Cl)CC1`: the growth is 91.2% (inactive).

For the molecule `O=C1[C@H]2Cc3c([nH]c4ccccc34)[C@@H](c3c(Cl)cccc3Cl)N2C(=O)CN1C1CCN(Cc2ccccc2)CC1`, the growth is 50.1% (inactive).

Consider `Oc1ccccc1-c1nnc(SCc2ccc(O)c3ncccc23)n1-c1ccccc1`, for which the growth was 11.5% (inactive).

As to `CC1=C2C(=C[C@@](C)(COS(N)(=O)=O)[C@@H]2O)C(=O)[C@](C)(O)C12CC2`, the growth was 71.8% (inactive).

As for `CC1(COc2ccc3ncc(C#Cc4cncc(C(=O)Nc5cc(C(C)(C)C)on5)c4)n3n2)COC1`, the growth is 29% (inactive).

Consider `NC(=S)N/N=C(/C=C/c1cn(-c2ccccc2)nc1-c1ccc(Cl)cc1)c1cc2ccccc2oc1=O`, for which the growth was 35.4% (inactive).

As for `O=C(/C=C1\C=CN(CCCCO)c2ccccc21)n1ccc2ccccc21`, the growth was 102% (inactive).

As to `Cc1cc(NS(=O)(=O)c2ccc(-c3cnc(C4CC4)o3)cc2)ccc1I`, the growth is 30.1% (inactive).

On to `Oc1ccc(CSc2nnc(-c3ccccc3)o2)c2cccnc12`, for which the growth is 10.9% (inactive).

In the case of `CS(=O)(=O)c1ccc2c(c1)c1c(n2S(=O)(=O)c2ccc(Cl)cc2)CCCC1`, the growth was 25.6% (inactive).

For `CN(C)C(=O)c1ccccc1-n1cnc2ccccc2c1=O`, the growth is 99.3% (inactive).

On to `C=C(C)C(=O)O[C@H]1C[C@@]2(C)OC(=CC2=O)[C@H](C)[C@H](O)[C@H]2OC(=O)C(=C)[C@@H]21`, for which the growth is 86.6% (inactive).

As to `O=C(Nc1cc(Cl)cc(Cl)c1)Nc1nc2ccc([N+](=O)[O-])cc2s1`, the growth is 6.61% (active).

Take `C#C[C@]1(O)CC[C@H]2[C@@H]3CC=C4c5sc(Nc6ccc(OC)nc6)nc5CC[C@]4(C)[C@H]3CC[C@@]21C`: the growth is 17.8% (inactive).

Consider `CCOc1ccc2nc(NC(=O)Nc3ccccc3C)sc2c1`, for which the growth was 48.2% (inactive).

Consider `CN(c1ccc(Br)cc1)S(=O)(=O)c1ccc(-c2cnc(C3CC3)o2)cc1`, for which the growth is 22.7% (inactive).

Consider `CCNC(=NCCCN(C)C)N/C(N)=N/c1nc2ccccc2s1`, for which the growth was 79.3% (inactive).

Take `Cc1cc(Cl)cc(NS(=O)(=O)c2ccc(-c3cnc(C4CC4)o3)cc2)c1`: the growth is 23.9% (inactive).

As to `N/C(=N\c1nc2ccc([N+](=O)[O-])cc2s1)C(Cl)(Cl)Cl`, the growth is 43.9% (inactive).

In the case of `CS(=O)c1nccc(-c2c(-c3ccc(F)c(OCCc4ccc(F)cc4)c3)nc3sccn23)n1` (stereo unspecified), the growth was 92.6% (inactive).

With `CN(c1ccc(F)cc1)S(=O)(=O)c1ccc(-c2cnc(C3CC3)o2)cc1`, the growth was 23.3% (inactive).

For `Cc1cn(-c2cc(NC(=O)c3cncc(C#Cc4cnc5ccc(OCCCS(C)(=O)=O)nn45)c3)cc(C(F)(F)F)c2)cn1`, the growth was 26.8% (inactive).
